In PubChem BioAssay AID1159571 (Broad Institute, 2015):
Measured potencies and affinities stand elsewhere. Values without a mark were called inactive. The rule behind the calls is not given here.

experiment: growth inhibition of PfATP4-mutant resistant parasites – NITD609-resistant line, SYBR Green, dry powder, dose response (AID 1159571); settings: P. falciparum ATP4 D1247Y mutant growth; series mostly up to 19.5 µM; activity change, negative = inhibition: at the top concentration

SMILES | activity change, negative = inhibition
C[C@@H]1CN([C@H](C)CO)C(=O)c2cccc(NC(=O)c3ccc(-c4nccs4)cc3)c2O[C@H]1CN(C)Cc1ccc(C(F)(F)F)cc1 | 23.8%
O=C(NC[C@@H]1CC[C@H]2[C@H](CN2Cc2cc(-c3ccccc3)on2)O1)c1ccc2c(c1)OCO2 | 18%
Cc1ccccc1-c1ccccc1[C@H]1[C@@H](C#N)N(C(=O)c2ccccc2)[C@@H]1CO | -10.3%
COc1cccc(C#Cc2ccc([C@H]3[C@@H](CO)N(C(=O)c4ccccn4)[C@H]3C#N)cc2)c1 | 11.4%
COc1ccc(S(=O)(=O)Nc2ccc3c(c2)CC(=O)N([C@@H](C)CO)C[C@H](C)[C@H](CN(C)S(=O)(=O)c2ccc(OC)cc2)O3)cc1 | 37.9% [at 21 µM]
